LASV entry inh – blocks Lassa virus binding to or entry into cells; 300,000 tested, 1.2% active; Potency, µM (top dose mostly 37.9 µM), inactives show at the highest dose activity change, negative = inhibition, most hits filed as inhibitors; Lassa virus pseudotype entry inhibition, cell reporter; calls by dose curve; tested in HEK293 cells; note: potency is the fitted concentration of half-maximal effect; nearly all actives have a fitted effect of over 50% in size
FMDV inh – blocks foot and mouth disease virus; 410,000 tested, 1.2% active; AID 1159524; FMDV antiviral cell-based qHTS; Potency, µM (series often up to 57.9 µM), for the others: top-dose activity change, negative = inhibition, usual class: inhibitors; calls by dose curve; tested in HEK293T cells; note: read-out not given here; potency is the fitted concentration of half-maximal effect; nearly all actives have a fitted effect of over 45% in size
Marburg entry inh – Marburg virus entry inhibition | Marburg virus pseudotyped entry inhibition, cell reporter | Potency, µM (doses to about 37.8 µM), inactives show at the highest dose activity change, negative = inhibition, usual class: inhibitors | 300,000 tested, 1.8% active; calls by dose curve; tested in HEK293 cells; note: potency is the fitted concentration of half-maximal effect
HCV inhibitor – blocks hepatitis C virus. Huh7.5.1 HCVcc-Cre infection, luciferase reporter, 44 h. Potency, µM (titrated, usually from 41.8 µM), without a hit: at the top dose activity change, negative = inhibition, most hits filed as inhibitors. 340,000 tested, 3.4% active. AID 651820; active = well fitted inhibition curve with a large enough effect; inconclusive = small, poorly fitted or top-dose-only effect, or another doubt; inactive = no such curve, though single readings can be large or run the other way; note: potency is the fitted concentration of half-maximal effect
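Infectious HCV cell culture screen: compound-treated cells (1,000/well, pre-plated 4 h) are infected with HCVcc-Cre at roughly 0.5 moi and grown 44 h. Infection is quantified by luciferase signal after 15 min substrate incubation at room temperature.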
HCMV inh – human cytomegalovirus inhibition. activity change, negative = inhibition, % at 57.5 µM. HFF cells, HCMV-luciferase reporter, 72 h; stronger effect = lower value. 410,000 tested, 4.5% active; in the data active = activity change below about -60%; inconclusive = no clear call, values can overlap the other calls; inactive = above about -39%
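Screen run at 2 compound doses on HFFs infected with reporter HCMV, MOI 1 PFU/cell. Luciferase activity from cell lysates at 72 h post infection gave inhibition relative to buffer-only and Salinomycin wells.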
* hit, by the source's call; ? = inconclusive; . = no result given; [ ] = dose if it differs, or a comment. Most compounds without a hit are left out; they make up all but 7.9% or so of the library. % is set by controls: 0 for no effect and ±100 for the full control effect.

SMILES	LASV entry inh	FMDV inh	Marburg entry inh	HCV inhibitor	HCMV inh
CCOC(=O)[C@]12Cc3cc(Cl)ccc3[C@H]1N(Cc1ccccc1)C(=O)c1ccccc12	.	?	.	-12.9%[8.37 µM]	-34.0
Cc1[nH]nc(-c2ccc(O)cc2O)c1-c1ccc(Cl)cc1	-14.4%	?	-13.4%	?	-71.5*
COc1cccc(NC(=O)Nc2ccc3c(c2)nc(C)n3C)c1	?	-39.6%	?	?	44.9
Cc1ccccc1OCCCCCNCCO	4.9%	-15.7%	-5.6%	?	25.2
Cc1ccccc1C(=O)OCC(=O)Nc1cccc(S(=O)(=O)N2CCCCC2)c1	.	-14.1%	.	.	-6.5
CC1=C[C@@H](COCc2ccccc2)O[C@@]2(C1)C(=O)N(Cc1ccccc1C(F)(F)F)c1ccccc12	.	.	4.8%[14.2 µM]	.	.
CCN(CC)c1cc(CS(=O)c2ccccc2)nc(-c2ccccc2)n1 (stereo not given)	-8.9%	-28.8%	?	?	-60.7*
COc1ccc(-c2ccc(SCC(=O)Nc3cccc(C(C)=O)c3)nn2)cc1OC	?	-26.5%	?	8.91µM*	115.9
COc1ccc(S(=O)(=O)Nc2ccc(N3CCOCC3)cc2)cc1	.	-24.4%	.	9.3%	14.6
COc1cccc(/C=C2\SC(=O)N(CC(=O)NC3C=CS(=O)(=O)C3)C2=O)c1 (stereo not given)	.	-29.4%	.	1.9%	-69.1*
CCC(=O)N(C)C[C@@H]1Oc2ncc(Br)cc2C(=O)N([C@@H](C)CO)C[C@H]1C	.	-13.5%	.	.	3.2
CCCCNC(=O)CCn1ccc2cc(S(=O)(=O)N3CCCC3)ccc21	.	6.7%	.	-6.5%	-10.8
CS(=O)(=O)c1ccc(Cl)c(NC(=O)CCl)c1	17.8µM*	25.1µM*	?	?	-2.2
COC(=O)c1ccc(CSc2nnc3ccc4ccccc4n23)cc1	-20.6%[46.1 µM]	-0.6%	-1.8%[46.1 µM]	.	-11.2
Cc1sc(N/N=C/c2cccnc2)nc1-c1ccccc1	2.91µM*	?	?	?	-65.3*
O=C(CNCC(=O)Nc1ccc(F)c(F)c1F)Nc1ccc(F)c(F)c1F	.	-4.4%	.	13.6%	-82.8*
CCCSP1(=S)NCCCO1 (stereo not given)	-6.2%	-7.8%	-2.0%	10.7%	-101.0*
CCOC(=O)c1cccn1C1C(=O)N(Cc2ccc(OC)cc2)c2ccc(F)cc21 (stereo not given)	.	.	.	.	-9.8
CCCCCC(=O)N1C[C@@H](O)[C@H](n2cc(-c3ccc(F)cc3)nn2)C[C@H]1c1ccc(OC)cc1	10.8%[46.1 µM]	.	.	.	.
COc1ccccc1CNS(=O)(=O)c1ccc2c(c1)CC(C)N2C(C)=O (stereo not given)	-2.2%[46.1 µM]	15.4%	.	.	-26.1
OC(c1ccc2c(c1)CN(Cc1cccn1-c1ncccn1)CCO2)C1CCCCC1 (stereo not given)	.	-19.0%	.	.	.
COc1ccc(Cn2c(N)c(C(=O)NCc3ccco3)c3nc4ccccc4nc32)cc1OC	?	?	?	7.08µM*	10.2
CCOc1ccc(-c2nc(-c3cccnc3)no2)cc1	10µM*	-11.6%	5.62µM*	-7.5%	110.0
Oc1ccccc1-c1cc(-c2ccccc2)no1	?	9.8%	?	-19.2%	176.3
COc1ccc(/C=N\NC(=O)c2ccc([N+](=O)[O-])cc2)cc1COc1c(F)c(F)cc(F)c1F	.	?	.	1.58µM*	18.9
SMILES	LASV entry inh	FMDV inh	Marburg entry inh	HCV inhibitor	HCMV inh
COc1ccc(-c2cc(C(=O)N(C)CC(=O)Nc3ccccc3Br)c3ccccc3n2)cc1OC	?	-18.5%	?	20µM*	12.8
COc1ccc(N2CCN(C(=O)c3cc(-c4cccs4)nc4ccccc34)CC2)cc1	.	16.3%	11.2µM*	?	-6.4
COc1ccc(C(=O)N/N=C/c2ccc(OC)c(CN3CCCc4ccccc43)c2)cc1	?	-10.9%	?	6.31µM*	?
CCc1cc(C(=O)N2CCCC(C(=O)c3cccc4ccccc34)C2)n(C)n1 (stereo not given)	.	?	?	10µM*	-60.0*
Cc1cc(OC(=O)c2ccco2)c2c3c(c(=O)oc2c1)CCCC3	?	?	11.2µM*	?	-66.7*
O=C(c1cn(-c2ccccc2)nc1-c1ccc(Br)cc1)N1CCOCC1	5.1%	-9.5%	-2.2%	22.1%	?
COc1ccc(-n2c(N)c(C(=O)NCc3ccco3)c3nc4ccccc4nc32)cc1OC	-3.5%	-9.5%	-17.2%[46.1 µM]	?	-81.0*
Brc1ccc2nc(-c3ccc(CN4CCC5(CC4)CNc4ccccc45)cc3)c(-c3ccccc3)nc2c1	.	.	.	.	-12.4
COc1cc(OC)c(NC(=O)c2sc3ncn(CC(=O)N4CCOCC4)c(=O)c3c2C)cc1Cl	19.9%[46.1 µM]	-3.8%	2.3%[46.1 µM]	-19.8%	-13.3
COc1cccc(CN2CCc3ccc(NC(=O)CCc4ccc(C)cc4)cc3C2)c1O	.	?	.	11.2µM*	-60.6*
CC[C@]1(c2ncc[nH]2)Cc2ccccc2O1	.	0.4%	.	.	.
Brc1ccc(-c2noc(-c3ccccn3)n2)o1	?	-12.8%	?	-6.4%	56.1
Oc1c(Br)cc(Br)cc1/C=N/Nc1ccc(Cl)nn1	?	1.3%	-1.2%[46.1 µM]	7.5%	-96.8*
O=Cc1cc([N+](=O)[O-])ccc1N1CCN(Cc2ccc3c(c2)OCO3)CC1	7.4%[46.1 µM]	-25.7%	2.6%[46.1 µM]	?	-102.0*
COc1cc(NC(=O)COc2ccccc2Cl)ccc1NC(=O)c1cccs1	?	-0.4%	?	1.12µM*	44.7
COc1ccc(F)c(CN2CCCC(CO)(Cc3cccc(Cl)c3)C2)c1 (stereo not given)	.	-8.2%	.	-1.1%	42.5
CN(C)CCNC(=O)c1cccc(-c2cnc3c(NC=O)cc(-c4ccc(F)cc4)cn23)c1	.	1.8%	.	.	?
COc1ccccc1NS(=O)(=O)c1cccc(NC(=O)C2CC(=O)N(Cc3ccccc3)C2)c1 (stereo not given)	?	-15.4%	?	14.1µM*	2.9
COc1ccccc1CC(=N)N1C[C@@H]2C(=O)CCC(c3ccccc3)(c3ccccc3)[C@@H]2C1	.	-23.2%	.	.	.
C[n+]1ccccc1/C=C/c1ccccc1Cl	2.3%[46.1 µM]	-6.1%	-2.4%[46.1 µM]	?	-78.5*
O=C(OCc1ccccc1)c1ccc(-c2nnn(Cc3ccccc3F)n2)cc1	10.6%[46.1 µM]	1.2%	0.3%[46.1 µM]	.	5.3
COc1ccc(-c2n[nH]c(C)c2-c2ccc(Cl)cc2)c(O)c1	?	?	-13.8%	?	?
COc1ccccc1-c1nc(-c2ccccn2)no1	.	-72.0%	.	?	?
